The results in this text go back to the supplement of paper PMC6522484.

For assay [1], the system named is DLD1. In words: cell viability (CellTiter-Glo) relative to plate median (fraction of plate median); higher = more viable cells. The conditions noted are these: 5 µM; treatment time 24 h; reporter: 7TFP. In short, it runs like this: (§1)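 On parallel plates, a Tecan F500 reader recorded either firefly luciferase or CellTiterGlo luminescence. The plates held colorectal cancer cells stably transduced with lentiviral TCF/Wnt firefly luciferase reporters (7TFP or TCF4/Wnt), seeded in 384-well format and treated 24 h later with library compounds at a final 5 µM for 24 h. Per-well signals were normalised to the plate median (webcellHTS2, additive, no log transformation), and two independent replicates were averaged.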
Background: Cellular ATP, detected with luciferase, serves as a proxy for viable cell number.

A further assay relates to HCT116. The assay is described as above. To be noted: 5 µM; treatment time 24 h; reporter: TCF4/Wnt. In short, it runs like this: as §1
Assay [2] relates to SW480. The description is as above. To be noted: 5 µM; treatment time 24 h; reporter: 7TFP. In short, it runs like this:
as §1

Assay [3] deals with DLD1. In words: TCF/Wnt firefly luciferase reporter signal relative to plate median (fraction of plate median); higher = higher Wnt reporter signal. To be noted: 5 µM; treatment time 24 h; reporter: 7TFP. In short, it runs like this:
as §1
On the technique in general: A reporter such as luciferase makes a cellular process visible.

The subject of assay [4] is SW480. The description is as above. To be noted: 5 µM; treatment time 24 h; reporter: 7TFP. In short, it runs like this:
as §1

± gives the standard deviation of the averaged measurements.

Consider `CCN1CCN(C(=O)N[C@@H](C(=O)N[C@@H]2C(=O)N3C(C(=O)O)=C(CSc4nnnn4C)CS[C@H]23)c2ccc(O)cc2)C(=O)C1=O`, for which the cell viability with DLD1 [1] is 0.973 ± 0.053; with HCT116, 1.06 ± 0.035; in the assay with SW480 [2] it was 0.951 ± 0.023. Further, the “TCF/Wnt firefly luciferase reporter signal” value was 0.886 ± 0.042 in the assay on DLD1 [3] and 1.01 ± 0.098 in the assay with SW480 [4].
On the same counts, the results for `CC[C@@H](C(=O)[C@@H](C)[C@@H](O)[C@H](C)CCc1ccc(C)c(O)c1C(=O)O)[C@H]1O[C@](CC)([C@H]2CC[C@](O)(CC)[C@H](C)O2)C[C@@H]1C` are 0.985 ± 0.013, 1.03 ± 0.098, 1.02 ± 0.014, 1.23 ± 0.099 and 1.03 ± 0.12.
As to `CC1=CCCC(C)=CCC(C)(C)C=CC1` [HUMULENE (alpha)], the cell viability in the assay with DLD1 [1] is 0.978 ± 0.013; with HCT116 it was 1.01 ± 0.027; in the assay on SW480 [2] it was 0.965 ± 0.021. Further, the “TCF/Wnt firefly luciferase reporter signal” value with DLD1 [3] was 1.04; in the assay with SW480 [4], 1.15 ± 0.13.
On the same counts, the results for `CC(C)NCC(O)COc1ccc(COCCOC(C)C)cc1` (stereo not given) are 0.948 ± 0.017, 0.99 ± 0.0057, 0.933 ± 0.0028, 1.03 ± 0.042 and 0.964 ± 0.066.
For `Nc1ccc(S(=O)(=O)Nc2cnc3ccccc3n2)cc1`, in that order: 0.996 ± 0.02, 1.07 ± 0.028, 1 ± 0.08, 1.11 ± 0.085 and 1.045 ± 0.0071.
For `CCn1cc(C(=O)O)c(=O)c2cnc(N3CCCC3)nc21`, in that order: 0.983 ± 0.025, 1 ± 0.029, 0.955 ± 0.02, 0.856 ± 0.055 and 0.978 ± 0.046.
For `CCCCC[C@@H](O)[C@H]1C(=O)O[C@H](C)[C@@H](O)/C=C/C=C/C=C/C=C/C=C(\C)[C@@H](O)C[C@H](O)C[C@H](O)C[C@H](O)C[C@H](O)C[C@H](O)C[C@@H]1O`, the results for the cell viability with DLD1 [1], in the assay on HCT116 and in the assay with SW480 [2] were 1.02, 1.05 ± 0.05 and 0.989 ± 0.03, respectively. Moreover, the “TCF/Wnt firefly luciferase reporter signal” value in the assay with DLD1 [3] came to 1.01 ± 0.022; with SW480 [4], 1.09 ± 0.078.
For `CSc1ccc2c(c1)N(CCC1CCCCN1C)c1ccccc1S2` (stereo not given), in that order: 1.01 ± 0.048, 1.02 ± 0.076, 1.115 ± 0.0071, 0.928 ± 0.039 and 0.895 ± 0.1.
Take `Cc1cccc(Nc2cc(Cl)nc(SCC(=O)O)n2)c1C`: the cell viability in the assay on DLD1 [1] was 0.964 ± 0.021; with HCT116 it was 0.999 ± 0.044; in the assay on SW480 [2], 0.9325 ± 0.0064. The “TCF/Wnt firefly luciferase reporter signal” value in the assay with DLD1 [3] is 1.09 ± 0.014; in the assay with SW480 [4], 1.085 ± 0.0071.
On the same counts, the results for `COc1cccc2c1C(=O)c1c(O)c3c(c(O)c1C2=O)C[C@@](O)(C(=O)CO)C[C@@H]3O[C@H]1C[C@H](N)[C@@H](O)[C@H](C)O1` are 1.03 ± 0.028, 0.589 ± 0.19, 1.11 ± 0.13, 1.16 ± 0.014 and 0.727 ± 0.082.
On the same counts, the results for `CC(C)CC1NC(=O)C2CCCN2C1=O` (single isomer, unassigned; isomere) [Cyclo(leucylprolyl) (Isomere)] are 0.919 ± 0.068, 0.94 ± 0.016, 1.02 ± 0.054, 0.69 ± 0.27 and 1.12 ± 0.064.
Turning to `CCN1CCCC1CNC(=O)c1cc(S(N)(=O)=O)ccc1OC` (stereo not given), the cell viability in the assay with DLD1 [1] came out at 0.985 ± 0.064; in the assay on HCT116, 0.954 ± 0.023; in the assay with SW480 [2], 1.02 ± 0.071. Moreover, the results for the “TCF/Wnt firefly luciferase reporter signal” value in the assay on DLD1 [3] and in the assay with SW480 [4] were 1.06 ± 0.22 and 0.959 ± 0.072, respectively.
On the same counts, the results for `CCCc1cc(OC)c2c(c1)OCO2` are 0.961 ± 0.11, 0.939 ± 0.014, 0.976 ± 0.049, 0.958 ± 0.034 and 0.964 ± 0.065.
As to `COc1ccc([C@@H](C)C(=O)c2ccc(O)cc2O)cc1`, the results for the cell viability with DLD1 [1], with HCT116 and with SW480 [2] were 1.04 ± 0.098, 1.09 ± 0.071 and 1.025 ± 0.0071, respectively. The results for the “TCF/Wnt firefly luciferase reporter signal” value in the assay with DLD1 [3] and with SW480 [4] were 1.02 ± 0.071 and 1.07 ± 0.1, respectively.
As to `C[C@]12CC[C@@H](O)C[C@H]1CCc1ccccc12` [3alpha-HYDROXY-4,4-BISNOR-8,11,13-PODOCARPATRIENE], the cell viability came to 1.03 ± 0.08 with DLD1 [1], 1.01 ± 0.27 in the assay with HCT116 and 1.03 ± 0.014 in the assay on SW480 [2]. Also, the “TCF/Wnt firefly luciferase reporter signal” value in the assay with DLD1 [3] is 0.971 ± 0.022; with SW480 [4] it was 1.15 ± 0.064.
